Bioassay records deposited in PubChem by National Center for Advancing Translational Sciences (NCATS).
The list is not random: actives were taken first. Their share in the collection is about 19%.
IL1B secr inh = inhibitors of inflammasome signaling (IL-1 beta secretion); THP-1 LPS/ATP IL-1B secretion, AlphaLISA, 16 h; hits give low values; activity change, % at 57.5 µM; 360,000 compounds, 4.7% hits; AID 743279; in the data active = activity change below about -50%; inconclusive = mostly about -30% to -49%
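Secreted IL-1B measured by AlphaLISA bead assay after 16 h compound exposure of THP-1 cells; compounds (final up to 57.5 uM) added 1 h before LPS (250 ng/mL) and ATP (1.25 mM) stimulation; lower signal means less secretion.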
HT1080 IDH1KD tx = HT-1080 IDH1 knockdown cell toxicity (counter line) | Potency, µM (doses to about 46.1 µM), without a hit: at the highest dose activity, negative = toxicity, actives largely listed as cytotoxic | 360,000 compounds, 2% hits | HT-1080 IDH1 knockdown viability, ATP luminescence, 48 h;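 note: potency is the fitted concentration of half-maximal effect; 0% = DMSO wells and -100% = cell-free medium wells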
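Luminescent ATP read-out (CellTiter-Glo, 10 min at room temperature) after 48 h compound exposure at 37 °C gave viability of IDH1-knockdown HT-1080 cells. Activity was normalised to DMSO and cell-free wells, then fitted as concentration-response curves.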
DT40 TDP1 no CPT = qHTS for Inhibitors of human tyrosyl-DNA phosphodiesterase 1 (TDP1): qHTS in cells in absence of CPT; DT40 Tdp1-/- hTDP1 cells, no CPT, ATP luminescence, 48 h; Potency, µM (highest dose often 46.2 µM), inactives show top-dose activity change, negative = growth inhibition, most hits filed as inhibitors; 420,000 compounds, 15% hits; AID 686978, 2013; note: potency is the fitted concentration of half-maximal effect; nearly all actives have a fitted effect of over 55% in size
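Chicken DT40 Tdp1-/- cells stably complemented with human TDP1 were seeded at 400 cells/well with DMSO in place of 20 nM camptothecin. After compound pinning, cells grew at least 48 hr at 37 °C; viability read by CellTiter-Glo luminescence.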
HT1080NT lethal = kills 2HG-producing HT-1080-NT fibrosarcoma cells. HT-1080-NT fibrosarcoma viability, CellTiter-Glo ATP luminescence, 48 h. Potency, µM (top dose mostly 46.1 µM), without a hit: top-dose activity, negative = less viability, hits mostly cytotoxic. 360,000 compounds, 1.6% hits. AID 686970;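 note: NT is the 2HG producing partner of a matched IDH1 knockdown line; potency is the fitted concentration of half-maximal effect; 0% = DMSO-treated cells and -100% = media-only wells without cells; nearly all actives have a fitted effect of over 55% in size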
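A 48-hour cytotoxicity screen used HT-1080-NT cells plated 2 hours before compound delivery. ATP-based CellTiter-Glo luminescence measured viability, normalized to DMSO and no-cell controls.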
TDP1 cell CPT = DT40-hTDP1 cell growth loss with CPT; chicken DT40 Tdp1-/-;hTDP1 cells + 20 nM CPT, ATP luminescence, 48 h; Potency, µM (titrated, usually from 46.2 µM), inactives show at the top dose activity change, negative = growth inhibition, most hits filed as inhibitors; AID 686979; 420,000 compounds, 12% hits; note: potency is the fitted concentration of half-maximal effect; nearly all actives have a fitted effect of over 55% in size
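Chicken DT40 Tdp1-/- cells stably complemented with human TDP1 were seeded at 400 cells/well in medium containing 20 nM camptothecin, exposed to pin-transferred compounds, and grown at 37 °C for at least 48 hr. Viability was read as ATP luminescence.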
Active calls of the source: *; u = inconclusive; x = no result given; [ ] = another dose, or the depositor's remark. Unless noted, calls come from the whole dose curve; as a rule, active = well fitted curve in the direction sought with a large enough effect; inconclusive = small, poorly fitted or top-dose-only effect, or another doubt; inactive = no such curve, though single readings can be large; an effect the other way counts as inactive or inconclusive. Unless noted, % is set by controls: 0 for no effect and ±100 for the full control effect.

SMILES	IL1B secr inh	HT1080 IDH1KD tx	DT40 TDP1 no CPT	HT1080NT lethal	TDP1 cell CPT
Cc1ccc(Cn2c(=O)n(Cc3ccc(Cl)cc3)c(=O)c3cccnc32)cc1	x	x	u	x	-29.9%
Cc1ccc(N(C(=O)CNC(=O)c2ccco2)C(C(=O)NCC2CCCO2)c2ccccc2)cc1C (configuration not stated)	-18.4	-1.8%	20.6µM*	1.8%	-29.2%
O=C(O)c1ccc(-n2cccc2/C=C2/SC(=O)N(CC(=O)N3CCCC3)C2=O)cc1	10.7	4.7%	3.9%	1.3%	-0.7%
CCN(Cc1ccccc1)C(=O)Cn1cc2c(n1)CCCC2	20.8	-9.9%	-20.2%	2.9%	-29.6%
O=C1C(=O)C(Cl)=C(Cl)C(Cl)=C1Cl	-27.7	8.6%	7.5%	27.2%	-13.5%
CCN(C(=O)C(=O)Nc1ccc2nc3n(c(=O)c2c1)CCCCC3)c1ccc(F)cc1	x	x	u	x	-24.4%
CCCCCCCCCn1c2c(c(=N)c3c1CCC3)CCC2	-96.9*	u	0.0184µM*	1.46µM*	0.058µM*
Cc1sc(NC(=O)c2cc(-c3ccc(Cl)cc3)nc3ccccc23)c(C(N)=O)c1C	7.1	-11.7%	10.3µM*	-12.9%	8.2µM*
Cc1nc(C)c(C(=O)N2CCc3c(cnc(C)c3CNC(=O)c3cncs3)C2)s1	x	x	-8.9%	x	16.1%[9.04 µM]
C[C@@H]1CC=C[C@H]2[C@H]1C(=O)N(Cc1ccccc1)[C@H]2c1ccc(-c2ccc(F)cc2)cc1F	56.6	-21.8%	13µM*	-29.5%	16.4µM*
COCCCn1c(SCc2ccccc2F)nc2c(sc3ccccc32)c1=O	x	x	14.6µM*	x	u
C=C1CCN([C@@H](CC(C)C)C(=O)NCc2ccc(Cl)c(Cl)c2)S(=O)(=O)c2ccccc21	-1.6	-12.0%	16.4µM*	u	u
O=C(/C=C/c1ccc2c(c1)OCCCO2)c1ccc2ccccc2c1O	12.1	u	11.6µM*	-28.8%	u
O=C1Nc2ccccc2/C1=C/c1cccnc1	-65.2*	-21.1%	u	-18.5%	u
CN(C)c1ccc(/C=N/NC(=O)C2CC2c2ccccc2)cc1 (configuration not stated)	-30.0	-22.8%	-26.1%	7.0%	-26.8%
Cc1cc(=O)[nH]c(SCC(=O)Nc2nc(-c3ccccc3)c(-c3ccccc3)o2)n1	-11.3	7.4%	-20.9%	16.7%	4.5%
CCOc1ccc(-c2ccc(/C=C3/C(=N)N4C=CSC4=NC3=O)o2)c([N+](=O)[O-])c1	7.2	-2.8%	u	1.6%	20.6µM*
O=[N+]([O-])c1ccc(N/N=C/c2cccc(O)c2)cc1	-87.6*	u	20.6µM*	u	u
COc1ccccc1NC(=O)C(C)Sc1nc(-c2ccccc2)cn1N (configuration not stated)	4.7	3.8%	-27.2%	0.7%	u
COCCn1c(C)cc(C(=O)COC(=O)c2ccccc2Br)c1C	12.3	-6.1%	u	-3.0%	-18.7%
CN(C)CCN(C(=O)c1ccc2ccccc2c1)c1nc2ccc(F)cc2s1	-19.2	-0.9%	-20.9%	3.4%	-18.5%
CCOC(=O)[C@@H]1[C@H]2COc3cc(OC)ccc3[C@@H]2N2C(=O)N(c3ccc(F)cc3)C(=O)[C@@]12C	-5.4	4.5%	-20.6%	u	-10.2%
CC(=O)N(C(C)=O)c1ncn(C)c1S(=O)(=O)Nc1ccccc1	13.6	7.8%	5.4%	-2.0%	1.7%
Cc1nc(N2CCN(Cc3ccccc3)CC2)c(C#N)c2c1COC(C)(C)C2	-1.8	-3.7%	25.9µM*	-1.9%	u
CC1(C)CC(NC(=O)c2cc(S(=O)(=O)N3CCOCC3)c(Cl)cc2Cl)CC(C)(C)N1	-11.8	-5.8%	8.8%	0.7%	2.0%
SMILES	IL1B secr inh	HT1080 IDH1KD tx	DT40 TDP1 no CPT	HT1080NT lethal	TDP1 cell CPT
O=C(NNC(=O)C12CC3CC(CC(Cl)(C3)C1)C2)c1ccncc1	-2.0	-1.2%	0.3%	-1.0%	5.7%
O=C(Nc1ccccc1)C1=C[C@H](c2ccc3c(c2)OCO3)C[C@H](OCCCCO)O1	-14.7	6.8%	u	22.4%	25.9µM*
COc1cc(CCC(=O)N2CCN(c3cccc(C)c3C)CC2)cc(OC)c1OC	4.7	-6.0%	10.3µM*	-17.5%	11.6µM*
N#CC(c1ccc([N+](=O)[O-])cc1)C(CC(=O)c1ccccc1)c1ccccc1 (configuration not stated)	u	-4.1%	16.4µM*	-7.3%	u
COc1ccccc1-n1cnc2sc(-c3ccccc3)cc2c1=O	-21.8	11.2%	11.6µM*	21.5%	u
CCN1CCOC(=O)C1CC(=O)Nc1ccc(C)c(Cl)c1 (configuration not stated)	x	x	5.8µM*	x	7.31µM*
N#Cc1cc([N+](=O)[O-])ccc1N1CCCC1	-21.7	-8.2%	u	-4.7%	-27.2%
CCN(CC)c1nn2c(=O)c(C(=O)NCc3ccc(N(C)C)cc3)cnc2s1	x	x	-22.2%	x	-13.5%
CC(=O)c1ccc(NC(=O)Nc2sc3nc4n(c(=O)c3c2C)CCC(C)CC4)cc1 (configuration not stated)	x	x	8.2µM*	x	5.8µM*
Cc1ccc(C)c(Cn2c(C(C)NC(=O)c3ccc(F)cc3)nc3ccccc32)c1 (configuration not stated)	x	x	u	x	-2.7%
CCCCn1c(CN(C)Cc2ccccc2)nc2c1c(=O)n(C)c(=O)n2C	-13.2	-13.5%	4.11µM*	-9.4%	6.51µM*
CCC(C(=O)NCCC(C)C)N(C(=O)Cn1nnc(-c2ccc(C)cc2)n1)c1cccc(O)c1 (configuration not stated)	x	x	16.4µM*	x	u
Cc1ccc(C)c(CS(=O)(=O)c2cn(CC(=O)N3CCC(C)CC3)c3ccccc23)c1	-18.3	0.0%	16.4µM*	5.3%	u
COc1ccc(OC)c(S(=O)(=O)Nc2ccc3oc(C)c(C(C)=O)c3c2)c1	22.5	-27.9%	14.6µM*	-27.0%	16.4µM*
CC(C)(C)C(=O)Nc1ccc(Sc2ccc([N+](=O)[O-])cc2)cc1	-9.1	-13.6%	7.31µM*	-13.5%	8.2µM*
COc1ccc(N2CCN(C(=O)CSc3nc4[nH]ncc4c(=O)n3-c3ccc(Br)cc3)CC2)cc1	-24.2	-25.7%	u	-27.0%	u
COc1ccc(-c2cc(C(=O)Nc3ccc(C)cc3)no2)cc1	-12.6	23.1%	-2.0%	3.8%	u
Cc1nn(-c2ccccc2)c2[nH]c(=O)c(CNCc3ccc4c(c3)OCO4)cc12	-15.3	13.9%	14.6µM*	4.6%	18.4µM*
CC/C=C(\C(=O)N[C@@H]1C(=O)N2C(C(=O)OCOC(=O)C(C)(C)C)=C(COC(N)=O)CS[C@H]12)c1csc(N)n1	x	x	-10.0%	x	-3.4%
CC(C)N(Cc1nc(-c2ccc(Cl)cc2)no1)Cc1nccn1C	-13.0	-0.4%	16.4µM*	0.5%	u
